Measurements: PubChem BioAssay (NCATS)
Results filed as inconclusive are left out. A call without a number means that no potency is given here. The source made the active and inactive calls. Calls come from the whole dose curve; as a rule, active = well fitted inhibition curve with a large enough effect in the repeat runs; inconclusive = weak or mixed curves; inactive = no such curve, though single readings can be large or run the other way.

target: Cytochrome P450 2C9 (Homo sapiens) (UniProt P11712); assay: Cytochrome P450 family 2 subfamily C member 9 (CYP2C9) small molecule antagonists: luciferase biochemical (cell-free) qHTS assay (AID 1645842); settings: P450-Glo CYP2C9 enzyme assay, luciferin luminescence; series mostly up to 57.4 µM; note: nearly all actives have a fitted effect of over 55% in size
Sequence (P11712 whole entry, looked up): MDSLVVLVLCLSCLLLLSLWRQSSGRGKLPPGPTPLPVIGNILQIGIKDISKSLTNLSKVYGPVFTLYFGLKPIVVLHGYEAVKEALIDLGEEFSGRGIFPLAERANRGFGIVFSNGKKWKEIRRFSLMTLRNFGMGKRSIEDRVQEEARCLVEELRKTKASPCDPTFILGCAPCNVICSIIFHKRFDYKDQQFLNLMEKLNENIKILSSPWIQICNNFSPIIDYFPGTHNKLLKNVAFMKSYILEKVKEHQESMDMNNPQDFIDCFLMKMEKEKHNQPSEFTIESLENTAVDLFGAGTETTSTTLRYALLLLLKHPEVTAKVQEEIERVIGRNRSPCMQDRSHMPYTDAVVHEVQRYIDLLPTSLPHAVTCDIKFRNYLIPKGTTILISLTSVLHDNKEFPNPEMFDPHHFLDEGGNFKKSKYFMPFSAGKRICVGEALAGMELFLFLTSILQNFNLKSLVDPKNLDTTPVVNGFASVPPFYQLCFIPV
How it was run: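 P450-Glo CYP2C9 system: proluciferin substrate with enzyme in mix containing 0.4% BSA, 10 min at room temperature, then NADPH regeneration solution added and incubated 1 h at 37C. Detection reagent stopped reaction; luminescence read after 20 min as RLU.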
Potency is the fitted concentration of half-maximal effect.

Structure (SMILES) | Potency
CC(=O)Oc1ccc(C)cc1 | inactive
COc1ccc(CN(CCN(C)C)c2ncccn2)cc1 | inactive
O=C(O)CCNC(=O)c1ccccc1 | inactive
Cc1cccc(C)c1NC(=O)c1ccccc1C(=O)O | inactive
Cc1ncc(CO)c(C=O)c1O | inactive
CN(C)C(=O)Nc1ccc(Cl)c(Cl)c1 | inactive
CCN(CC)CCNc1ccc(CO)c2sc3ccccc3c(=O)c12 | inactive
COc1ccc(/C=N/NC(=O)c2ccncc2)cc1OC | 12.3 µM (active)
CC(=O)Nc1ccc(OCC(O)CNC(C)C)cc1 (centres undefined) | inactive
O=S(=O)(O)c1ccc(O)cc1 | inactive
COP(=O)(OC)OC(c1ccc(Cl)cc1)P(=O)(OC)OC (centres undefined) | inactive
CCCCCCCCCCCCCC(=O)OC(C)C | inactive
Cc1cc(-c2ccccc2)nnc1NCCN1CCOCC1 | inactive
Cc1ccc(S(=O)(=O)NC(=O)NC2CCCC2)cc1 | inactive
CCC(C(=O)OCCOCCN(CC)CC)c1ccccc1 (centres undefined) | inactive
CC(C)Cn1cnc2c1c(=O)n(C)c(=O)n2C | inactive
CC(=O)N[C@@H](CCC(=O)O)C(=O)O | inactive
Oc1c(Cl)cc(Cl)c(Cl)c1Cc1c(O)c(Cl)cc(Cl)c1Cl | 1.55 µM (active)
OC(C#CCN1CCCC1)(c1ccccc1)c1ccccc1 | 8.71 µM (active)
N#CCC(=O)NN | inactive
CC(C)NCC(O)c1ccc2ccccc2c1 (centres undefined) | inactive
CCCCNC(=O)NS(=O)(=O)c1ccc(N)cc1 | inactive
O=c1[nH]c(=O)n([C@H]2C[C@H](O)[C@@H](CO)O2)cc1F | inactive
Nc1ccc(S(=O)(=O)NCc2ccccc2)cc1 | inactive
